# Vaccinia mCherry – qHTS for Stage-Specific Inhibitors of Vaccinia Orthopoxvirus: mCherry Reporter Primary qHTS; Vaccinia virus mCherry reporter infection, fluorescence; Potency, µM (highest dose often 36.5 µM), for the others: at the highest dose activity change, negative = inhibition, hits mostly inhibitors; actives 0.63% (n = 310,000); calls by dose curve; tested in A549 cells; further: potency means the concentration at half of the fitted maximal effect; nearly all actives have a fitted effect of over 35% in size
# VACV Venus inh – qHTS for Stage-Specific Inhibitors of Vaccinia Orthopoxvirus: Venus Reporter Primary qHTS; actives 0.46% (n = 330,000); AID 720580, 2013; Potency, µM (series often up to 36.5 µM), inactives show at the highest dose activity change, negative = inhibition, most hits filed as inhibitors; Vaccinia virus Venus reporter expression, fluorescence; calls by dose curve; tested in A549 cells; further: potency means the concentration at half of the fitted maximal effect; nearly all actives have a fitted effect of over 30% in size
# Lassa entry inh – qHTS for Inhibitors of binding or entry into cells for Lassa Virus | actives 1.2% (n = 300,000) | AID 540256, 2011 | Lassa virus pseudotype entry inhibition, cell reporter | Potency, µM (doses to about 37.9 µM), for inactives: at the highest dose activity change, negative = inhibition, actives largely listed as inhibitors; calls by dose curve; tested in HEK293 cells; further: potency means the concentration at half of the fitted maximal effect; nearly all actives have a fitted effect of over 50% in size
# Marburg entry inh – qHTS for inhibitors of binding or entry into cells for Marburg Virus. actives 1.8% (n = 300,000). Potency, µM (doses to about 37.8 µM), without a hit: top-dose activity change, negative = inhibition, usual class: inhibitors. Marburg virus pseudotyped entry inhibition, cell reporter; calls by dose curve; tested in HEK293 cells; further: potency means the concentration at half of the fitted maximal effect
# HCV inhibitor – qHTS Assay for Inhibitors of Hepatitis C Virus (HCV); Huh7.5.1 HCVcc-Cre infection, luciferase reporter, 44 h; Potency, µM (titrated, usually from 41.8 µM), for inactives: at the top dose activity change, negative = inhibition, usual class: inhibitors; actives 3.4% (n = 340,000); AID 651820, 2012; active means well fitted inhibition curve with a large enough effect; inconclusive means small, poorly fitted or top-dose-only effect, or another doubt; inactive means no such curve, though single readings can be large or run the other way; further: potency means the concentration at half of the fitted maximal effect
#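 Cells (1,000/well) were plated 4 h before compound, then infected with HCVcc-Cre virus (~0.5 moi). After 44 h further culture, infection was read as luciferase luminescence following a 15 min substrate incubation at room temperature.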
# HCMV inh – qHTS Assay for inhibitors of the human cytomegalovirus (HCMV); actives 4.5% (n = 410,000); AID 1259415, 2018; activity change, negative = inhibition, % at 57.5 µM; HFF cells, HCMV-luciferase reporter, 72 h; stronger effect = lower value; in the data active means activity change below about -60%; inconclusive means no clear call, values can overlap the other calls; inactive means above about -39%
#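 Screen run at 2 compound doses on HFFs infected with reporter HCMV, MOI 1 PFU/cell. Luciferase activity from cell lysates at 72 h post infection gave inhibition relative to buffer-only and Salinomycin wells.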
# The depositor's hits bear a star; i = inactive; ? = inconclusive; . = no result shown; [ ] = another dose, or the depositor's remark. Compounds with a hit are over-represented: about 7.8% of the library has one in this group of screens. On the % scale 0 is the no-effect control and ±100 the full control effect.
SMILES,Vaccinia mCherry,VACV Venus inh,Lassa entry inh,Marburg entry inh,HCV inhibitor,HCMV inh
CCOC(=O)CNC(=O)CSc1nnc(NC(=O)c2ccc(C)cc2)s1,-15.7%,-1.6%,?,6.31µM*,3.5%,-29.1
COc1cccc(CNc2ncnc3sc(C(=O)N4CCOCC4)c(C)c23)c1OC,-20.0%,-5.6%,.,.,.,.
CN(C)c1cc[n+](CC(=O)Nc2ccc(Cl)c([N+](=O)[O-])c2)cc1,?,-7.8%,-10.3%[46.1 µM],?,7.5%,-95.6*
c1cncc(CNc2ncnc3ccc(-c4ccoc4)cc23)c1,.,.,.,.,.,-82.5*
C#CC1(O)C2C=C(OC)C(=O)C1C(c1ccccc1)C2C (configuration not stated),.,.,.,26.0%[14.2 µM],.,.
CC(C)COc1ccc(C/C(N)=N/n2cnnc2)cc1,i,-12.0%,?,1µM*,14.1µM*,-94.3*
CCc1ccccc1NC(=O)Cn1c(=O)n(CCCS(=O)(=O)C2CCCCC2)c(=O)c2ccccc21,-12.7%,-14.2%,0.8%[46.1 µM],2.2%[46.1 µM],.,-13.6
CCCOC(=O)c1ccc(Oc2cn[nH]c2-c2ccc(OCC)cc2O)cc1,?,?,7.94µM*,?,?,69.9
CCOC(=O)c1c(NC(=O)C(Sc2ccccc2)c2ccccc2)sc(C(=O)N(C)C)c1C (configuration not stated),?,?,15.8µM*,?,?,-7.8
Cc1ccc(C(=O)N2CCOc3ccc(CN4CCN(Cc5ccccn5)CC4)cc3C2)cc1,-5.5%,-3.2%,.,.,.,.
Cc1cc(/C=C\c2ccc3cc(N(C)C)ccc3[n+]2C)c(C)n1-c1ccccc1,477.4%,i,.,.,1µM*,.
CC(C)(C)C1CCC2(CC1)CC(=O)c1ccccc1O2 (configuration not stated),i,-11.6%,.,.,9.2%,-60.5*
O=C(O)CCCCCNc1nc(-c2ccccc2)nc2ccccc12,.,.,.,.,-2.2%,-5.0
O=C(COC(=O)c1cc([N+](=O)[O-])ccc1N1CCOCC1)Nc1ccc(Cl)cc1,i,-18.4%,-20.1%,-12.2%,?,-29.5
NNc1nc2c(-c3cccc(C(F)(F)F)c3)nnn2c2ccccc12,?,4.1%,?,?,14.1µM*,43.8
CC(C)C[C@H](NC(=O)[C@H](Cc1ccccc1)NC(=O)c1cnccn1)B(O)O,.,.,.,.,.,-98.7*
COc1ccc(-c2noc(CN(C(C)C)S(=O)(=O)c3ccc(Br)cc3)n2)cc1,-19.4%,-12.9%,-7.5%[46.1 µM],-11.7%[46.1 µM],.,-6.0
CCOc1ccc2nc(Cl)c(C3CC(c4ccc(C)cc4)=NN3C(=O)CCC(=O)O)cc2c1 (configuration not stated),3.8%,0.5%,30.5%[46.1 µM],6.3%[46.1 µM],.,6.2
O=C(C1CCN(c2ncnc3c2nc2n3CCCCC2)CC1)N1CCN(c2ccccc2)CC1,-1.4%,-13.3%,-4.8%[46.1 µM],.,.,-38.1
CCCn1nc(NC(=O)c2cccs2)c2cc3ccc(C)cc3nc21,.,.,.,.,14.1µM*,-27.5
CN(Cc1ccccc1)S(=O)(=O)c1nnc(NC(=O)c2ccccc2Cl)s1,-11.0%,-7.6%,3.7%[46.1 µM],.,.,32.3
Cc1[nH]c2c(C)cccc2c1CCNC(=O)c1ccc2c(c1[N+](=O)[O-])C(=O)c1ccccc1C2=O,-2.4%,88.8%,?,?,?,?
CCOC(=O)C1=C(CN2CCN(c3ccc(C)cc3C)CC2)NC(=O)NC1c1ccc(OC)cc1 (configuration not stated),-22.1%,?,?,.,.,-81.6*
Cc1cccn2cc(-c3cccc(NC(=O)C(C)C)c3)nc12,-17.2%,-3.4%,13.6%[46.1 µM],-2.7%[46.1 µM],.,4.6
Cc1ccc(OCCn2cnc3cc([N+](=O)[O-])ccc3c2=O)cc1,-19.5%,-20.6%,-0.1%,-7.4%,-27.3%,63.9
Cc1cccc2sc(N(CCN(C)C)C(=O)/C=C/c3cccs3)nc12,-26.1%,?,?,?,?,-77.4*
